Screening results: PubChem BioAssay, several laboratories
Most compounds without a hit are left out; they make up all but 3.7% or so of the library.
BoNT-F LC inh: BoNT/F light chain protease inhibitors, primary screen, biochemical, flow cytometry, MLPCN library; Botulinum neurotoxin type F light chain protease (Clostridium botulinum); Multiplex microsphere protease cleavage assay; inhibition, % at 10 µM; 360,000 tested, 0.22% active; in the data active = inhibition above about 35%, passing the limit was not always enough; inconclusive = no clear call, values can overlap the other calls; also: plate controls were buffer without enzyme for full effect and enzyme alone for no effect
MazF activator: activators of E. coli MazEF toxin-antitoxin RNase, primary screen, biochemical, fluorescence, uHTS. FAM/BHQ RNA-DNA oligo cleavage fluorescence, 5 h. activation, % at 20 µM. 350,000 tested, 0.32% active. AID 504720, 2011; in the data active = activation above about 50%
Bead autofluor: flagged as autofluorescent in microsphere protease counterscreen. compound autofluorescence counterscreen, microsphere flow cytometry; hits give high values. fluorescence intensity (test concentration not listed). 360,000 tested, 3.1% active. AID 624483; in the data active = fluorescence intensity above about 16000; inconclusive = no clear call, values can overlap the other calls
Anthrax LF prot: Bacillus anthracis LF protease inhibitors, primary screen, biochemical, multiplex microsphere, MLPCN library; Lethal factor (Bacillus anthracis), P15917; multiplex microsphere protease cleavage assay; inhibition, % at 10 µM; 360,000 tested, 0.12% active; AID 588501, 2011; also: plate controls were buffer without enzyme for full effect and enzyme alone for no effect
Target sequence (P15917 whole entry, looked up): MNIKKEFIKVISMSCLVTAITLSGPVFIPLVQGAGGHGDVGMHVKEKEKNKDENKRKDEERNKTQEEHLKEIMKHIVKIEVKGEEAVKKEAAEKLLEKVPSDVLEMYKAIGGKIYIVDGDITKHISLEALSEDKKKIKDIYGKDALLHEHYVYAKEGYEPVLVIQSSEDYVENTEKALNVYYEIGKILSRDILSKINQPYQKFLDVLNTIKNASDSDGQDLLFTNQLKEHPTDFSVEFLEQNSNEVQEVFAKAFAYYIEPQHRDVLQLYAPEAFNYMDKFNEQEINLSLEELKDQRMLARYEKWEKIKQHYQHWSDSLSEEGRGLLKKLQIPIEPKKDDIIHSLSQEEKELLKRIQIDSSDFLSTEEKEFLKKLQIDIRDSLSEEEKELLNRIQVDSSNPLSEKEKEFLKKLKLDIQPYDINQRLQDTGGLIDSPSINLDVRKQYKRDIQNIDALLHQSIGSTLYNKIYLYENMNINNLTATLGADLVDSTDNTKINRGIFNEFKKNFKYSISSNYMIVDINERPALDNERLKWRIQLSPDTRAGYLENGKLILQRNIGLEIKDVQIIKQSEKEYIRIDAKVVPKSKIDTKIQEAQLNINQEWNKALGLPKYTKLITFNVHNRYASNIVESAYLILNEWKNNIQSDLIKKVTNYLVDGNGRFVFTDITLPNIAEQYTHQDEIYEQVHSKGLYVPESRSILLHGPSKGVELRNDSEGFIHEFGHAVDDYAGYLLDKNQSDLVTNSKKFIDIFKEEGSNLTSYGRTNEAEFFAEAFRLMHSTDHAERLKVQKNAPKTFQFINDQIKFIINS
BoNT-A LC inh2: BoNT/A light chain protease inhibitors, primary screen, biochemical, flow cytometry, MLPCN library; multiplex microsphere protease substrate cleavage; Botulinum neurotoxin type A light chain protease (Clostridium botulinum A str. ATCC 3502); 360,000 tested, 0.17% active; inhibition, % at 10 µM; also: plate controls were buffer without enzyme for full effect and enzyme alone for no effect
The depositor's hits bear a star; ? = inconclusive. Rule as the data show it, unless noted: active = inhibition above about 30%; inconclusive = no clear call, values can overlap the other calls; inactive = below that.

SMILES | BoNT-F LC inh | MazF activator | Bead autofluor | Anthrax LF prot | BoNT-A LC inh2
COc1ccc(NS(=O)(=O)c2ccc(C)c(C(=O)NCC(c3ccco3)N3CCCCC3)c2)cc1 (stereo unspecified) | ? | 6.4 | ? | ? | 4.8
CC(=NCCCN1CCOCC1)c1c(O)[nH]c(=O)[nH]c1=O | 6.2 | 3.4 | 20875* | -3.0 | 4.1
CN(C(=O)CN1CCC(NC(=O)C2CCCCC2)CC1)C1CCCCC1 | -4.5 | 9.0 | 23953* | -3.1 | -1.7
CCOC(=O)c1cc(C#N)c(Oc2cccc(C(F)(F)F)c2)nc1-c1ccccc1 | -1.2 | -2.1 | 2655 | -1.9 | 0.5
COc1ccccc1N1CCN(C2=NS(=O)(=O)c3ccccc32)CC1 | 1.0 | -3.2 | 6893 | 4.2 | -0.5
C#CCn1c(=NC(=O)c2ccc(S(=O)(=O)N3CCc4ccccc4C3)cc2)sc2cc(S(N)(=O)=O)ccc21 | -0.5 | -35.9 | 9005 | 4.8 | -0.1
Cc1ccsc1CNn1cnnc1SCc1ccc(Cl)cc1 | -7.3 | -2.6 | 23748* | 0.1 | -3.5
COCCSc1nnc(NC(=O)C2CCCCC2)s1 | -2.2 | 4.0 | 17088* | -1.5 | -1.2
C/C(=N\NC(=O)C1COc2ccccc2O1)c1ccc(N2CCOCC2)cc1 (stereo unspecified) | -2.8 | 6.9 | 4400 | -0.8 | -0.9
CCOC(=O)N1CCC(N2C(=O)c3ccccc3C2Nc2ccc(S(=O)(=O)N3CCOCC3)cc2)CC1 (stereo unspecified) | -1.0 | 0.0 | 4779 | -4.5 | -0.9
COc1cc(OC)c(OC)cc1CNC(C)C(O)c1ccccc1 (stereo unspecified) | -3.0 | 2.8 | 17763* | -1.3 | -3.0
O=S1(=O)CCN(CCc2c[nH]c3ccccc23)CC1 | -1.5 | 0.1 | 4420 | 2.3 | -0.4
COc1cc(CCC(=O)NNC(=O)c2ccc(C)cc2)cc(OC)c1OC | -4.9 | 3.8 | 3307 | -2.5 | -0.4
O=C(O)C(c1ccccc1)N1C(=O)/C(=C\c2ccc(-c3ccccc3Cl)o2)SC1=S (stereo unspecified) | 8.9 | -337.7 | 3117 | 18.4 | 41.1*
Cc1csc(C)[n+]1CC(=O)c1ccccc1 | 48.5* | -24.1 | 3957 | 8.3 | -0.9
CCOC(=O)CSc1nc2c(c(-c3ccc(C)o3)c1C#N)CCCC2 | -2.4 | 3.7 | 23315* | 0.2 | 0.2
COC(=O)/C=C(\C)NC(=O)c1cccs1 | -10.9 | 0.8 | 18031* | -6.1 | -5.3
N#Cc1ccc(CSc2nnc(-c3ccccn3)n2-c2ccccc2)cc1 | -2.9 | -3.4 | 2869 | -3.0 | -0.3
COc1ccc(-c2cc3ccccc3oc2=O)cc1NC(=O)c1ccc([N+](=O)[O-])o1 | 1.0 | 3.5 | 23372* | 1.1 | 0.1
Cc1ccc(C(=O)Nc2ccccc2OC(F)F)cc1 | -2.2 | 3.3 | 23774* | -6.9 | ?
COc1ccc(-c2noc(=O)n2Cc2ccccc2F)cc1 | 4.6 | 5.4 | 4413 | 3.8 | -1.4
Nc1ncnc2c1ncn2[C@@H]1O[C@H](CNC(=O)[C@@H](N)COCc2ccccc2)[C@@H](O)[C@H]1O | 2.5 | 5.2 | 3652 | -0.3 | 0.3
CCOC(=O)CCCCCC(=O)Nc1ccc2c(c1)C(=O)N([C@@H](C)CO)C[C@@H](C)[C@H](CN(C)C(=O)Nc1ccccc1)OCCCC[C@H](C)O2 | -3.4 | -5.7 | 3699 | 3.3 | -0.2
O=C(Nc1ccnn1C1CCN(C(=O)Cc2cccc(Cl)c2)CC1)C1CC1 | -13.6 | 0.8 | 4807 | -0.6 | -5.4
COc1ccc(NC(=O)c2ccc(S(=O)(=O)N3CC(C)CC(C)C3)cc2)cc1S(N)(=O)=O (stereo unspecified) | -5.5 | 8.0 | 3558 | -1.4 | -0.7
SMILES | BoNT-F LC inh | MazF activator | Bead autofluor | Anthrax LF prot | BoNT-A LC inh2
COc1cccc(-n2nnnc2SCC(=O)Nc2ccc(NC(C)=O)cc2)c1 | -19.0 | 3.1 | 3913 | -8.8 | -2.6
COc1cc(OC)cc(C(=O)N2CCN(Cc3cccc(F)c3)CC2)c1 | ? | 4.3 | ? | -20.2 | ?
CC(C)Cn1c(-c2csc3c2CCCC3)n[nH]c1=S | -7.9 | 0.0 | 17069* | -6.7 | -2.7
CCC(C(=O)N1CCN(S(C)(=O)=O)CC1)c1ccccc1 (stereo unspecified) | -3.5 | -2.0 | 20841* | 1.2 | -2.4
O=C(Nc1nnc(Cc2ccccc2)s1)Nc1ccccc1F | -24.8 | 1.5 | 4181 | 22.9 | 2.8
O=C(c1ccccc1)c1cnc(Nc2ccccc2Cl)s1 | -2.8 | 1.1 | 21405* | -5.4 | 3.9
O=C(COc1ccccc1F)NC1CCN(Cc2ccccc2)CC1 | -3.7 | -1.2 | 20185* | -2.7 | -2.1
CCC(Oc1cc(Cl)ccc1Cl)C(=O)NN1C(=O)C2C3CCC(C3=C(C)C)C2C1=O (stereo unspecified) | 35.4* | 3.9 | 4726 | -0.3 | 1.0
CCCc1nnc(NC(=O)CCC(=O)NCc2ccccc2OC)s1 | 0.5 | -2.9 | 22157* | -1.6 | 0.2
Cc1cc(C)n(-c2nc3ccccc3[nH]c2=O)n1 | 3.8 | -0.6 | 5868 | 0.2 | 0.6
COc1ccc(S(=O)(=O)NCc2ccco2)cc1NC(=O)c1ccccc1 | -13.3 | 2.9 | 3753 | 2.0 | 1.1
C=CCOc1c(Br)cc(CNc2ccc(NC(=O)C(C)C)c(OC)c2)cc1OC | 4.8 | 7.2 | 20313* | -8.6 | ?
Cc1ccc(CNC(=O)CN2C(=O)CSc3ccc(S(=O)(=O)N4CCCCC4)cc32)cc1 | 11.0 | -1.6 | ? | 1.5 | -1.0
COc1ccc(N(CC(=O)N/N=C/c2ccc(-c3ccc([N+](=O)[O-])cc3)o2)S(=O)(=O)c2ccc(C)cc2)cc1Cl | 42.2* | -44.5 | 2649 | 44.2* | 55.5*
O=S(=O)(NCCC(c1ccc(F)cc1)c1ccco1)c1ccccc1 (stereo unspecified) | -2.6 | -7.7 | 2474 | -1.0 | -1.4
O=C(Nc1nnc(SCC(=O)N2CCCCC2)s1)C1CCCCC1 | 26.7 | 4.4 | 3005 | -2.5 | 1.1
O=C1CCC(C(=O)OCc2nnc(-c3ccccc3)o2)=NN1 | -4.0 | 0.9 | 6389 | 2.0 | -0.6
CCc1c(C)c2ccc(OCC(=O)N(C)C)c(C)c2oc1=O | 3.9 | 1.2 | 21643* | 1.3 | 0.9
CC1CN/C(=C\C(=O)c2ccc(Cl)cc2)C(=O)N1 (stereo unspecified) | -8.9 | 12.9 | 24766* | -5.3 | ?
O=C(O)CCCC(=O)Nc1ccccc1C(=O)N1CCOCC1 | -3.5 | -16.1 | 3566 | 4.0 | -1.0
O=C(C1CC(c2ccccc2O)=NO1)N1CCC2(CC1)OCCO2 (stereo unspecified) | 6.9 | 1.0 | 20077* | 0.0 | 6.1
NC(=O)CSc1nnc(Cc2cccs2)n1C1CCCCC1 | 0.5 | 0.8 | 19288* | 3.0 | 2.1
CCc1nnc(NC(=O)Cn2nc(-c3ccc(OC)c(OC)c3)ccc2=O)s1 | 3.4 | 1.4 | 8710 | 0.1 | 0.6
Cc1ccc(CSc2nnc(-c3cccs3)n2C)cc1 | -9.7 | 5.7 | 13667 | -0.8 | -0.5
